# Experimental data: the supplement of paper PMC3334620
# Whole data set: some 33,000 sequences, median “E-score (-0.5 to 0.5)” near -0.012, cut for the highest 2% near 0.29. The entries come from a sample that favours the highest values as a whole.
# Target: T1, Ybr033w (UniProt P38073)
# T1 sequence: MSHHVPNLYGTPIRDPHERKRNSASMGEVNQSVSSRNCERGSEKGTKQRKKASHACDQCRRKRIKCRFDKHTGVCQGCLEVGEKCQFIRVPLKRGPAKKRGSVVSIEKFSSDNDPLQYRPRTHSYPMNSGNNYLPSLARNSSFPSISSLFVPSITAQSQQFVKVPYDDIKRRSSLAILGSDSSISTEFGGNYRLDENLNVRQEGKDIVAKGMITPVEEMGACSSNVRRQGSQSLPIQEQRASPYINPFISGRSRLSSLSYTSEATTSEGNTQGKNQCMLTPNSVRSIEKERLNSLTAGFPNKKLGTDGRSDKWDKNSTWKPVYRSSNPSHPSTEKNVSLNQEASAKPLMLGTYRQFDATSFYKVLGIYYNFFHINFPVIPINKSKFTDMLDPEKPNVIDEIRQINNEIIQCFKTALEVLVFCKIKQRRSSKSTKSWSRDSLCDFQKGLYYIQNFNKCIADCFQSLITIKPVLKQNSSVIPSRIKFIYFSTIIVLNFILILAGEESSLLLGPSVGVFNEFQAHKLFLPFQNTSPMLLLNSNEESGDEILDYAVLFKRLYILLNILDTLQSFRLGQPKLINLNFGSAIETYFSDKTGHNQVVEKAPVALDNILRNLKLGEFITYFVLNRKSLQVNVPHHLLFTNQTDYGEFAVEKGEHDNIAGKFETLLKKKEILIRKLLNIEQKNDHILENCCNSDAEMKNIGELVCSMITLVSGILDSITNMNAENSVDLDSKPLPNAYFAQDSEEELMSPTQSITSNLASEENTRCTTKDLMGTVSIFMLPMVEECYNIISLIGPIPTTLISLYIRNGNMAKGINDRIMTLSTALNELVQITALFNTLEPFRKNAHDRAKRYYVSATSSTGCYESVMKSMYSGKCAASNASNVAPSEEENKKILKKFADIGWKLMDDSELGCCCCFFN
# Assay: PBM E-score (8-mer binding enrichment) (E-score (-0.5 to 0.5)); higher = stronger / more preferred TF binding
# Settings: protein concentration: 200 nM; construct: GST-full length
# Experimental: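 Universal 'all 10-mer' protein binding microarrays (Agilent AMADID 015681) probed with GST-tagged S. cerevisiae TFs (full-length or DBD) made by in vitro transcription/translation (PURExpress), about 100-200 nM. Bound TF was detected with fluorescent anti-GST. Each ungapped 8-mer (which stands for itself and its reverse complement) is scored by the PBM enrichment score (E-score), a modified Wilcoxon-Mann-Whitney statistic from -0.5 to +0.5, computed with the Universal PBM Analysis Suite. Scale: above 0.35 generally sequence-specific binding.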
row,Sequence,PBM E-score
1,AATTACGA,0.277
2,GATCTGCA,-0.215
3,AATCAAGC,0.0885
4,CCAGAAAG,0.171
5,ACCTTTAA,0.126
6,AGAAATAA,0.36
7,CCACTTAC,0.0573
8,GGATAAAA,0.397
9,CTTTTCCA,-0.0875
10,TAGATTCA,0.0876
11,CAATAATC,0.171
12,TATTAACA,0.291
13,CGCCCCAA,-0.118
14,CACGGTTC,-0.265
15,ATAAACAA,0.326
16,AATGATAG,0.215
17,AGGAATAC,-0.131
18,AACAAATA,0.285
19,AGATGAAC,0.131
20,ATCTTCAG,0.185
21,CTACAGCA,0.0371
22,GTGATTTA,0.295
23,ATTATCGC,0.319
24,AGAGTAGG,0.0322
25,CCACTTCA,-0.0798

row,Sequence,PBM E-score
1,AACCCAGT,-0.102
2,GGAACATA,0.313
3,TGGATACA,0.0503
4,ATTCGAAA,0.12
5,CTAATATC,0.196
6,ATAAATAA,0.38
7,ATATTTCC,0.349
8,AGTTCTAC,0.0539
9,CAGCGAAC,0.0498
10,CGGATGAG,-0.0297
11,AAACACCC,0.0312
12,ATCCACAT,0.224
13,GACACTAC,-0.0871
14,ATTATCTG,0.218
15,ATCAGAAA,0.044
16,CCAAATTA,0.269
17,ATAAATTC,0.308
18,CTAGACCC,-0.194
19,CTCACTTA,0.0375
20,TAACCTCA,0.0768
21,ACATGATC,0.122
22,CCCTGCCC,-0.376
23,TCTTGAAA,0.319
24,GAAATCCA,0.108
25,CAGTAATG,0.282

row,Sequence,PBM E-score
1,ACGGAATA,0.351
2,AATACATC,0.297
3,CCTTACCA,-0.00851
4,CTATATAA,0.152
5,CATAACTC,0.0871
6,CACGAGTA,0.0368
7,CATAATTC,-0.00123
8,CTCCTCGC,-0.257
9,ATTAACCC,0.237
10,CAAATAAA,0.2
11,CCCAGTTA,-0.0098
12,GAAATTCA,0.228
13,GCAAATAA,0.322
14,AACGGTGT,-0.113
15,AATGGTCA,0.205
16,CACACTGA,-0.19
17,CGCCAGAA,0.043
18,AATAGGAG,-0.253
19,AATAGTAG,0.201
20,AAATACTC,0.316
21,ATCTAAGC,0.0351
22,AAGAAAAT,0.331
23,AAAAAGTC,0.22
24,CTTTGGTC,0.0811
25,AAAACTTA,0.362

row,Sequence,PBM E-score
1,ACATGTTC,0.0642
2,CTCTGCGA,-0.0389
3,GCCATTTA,-0.0426
4,CCCGGTTC,-0.0468
5,AAGGAAAC,0.0412
6,ATAATCCA,0.327
7,AATCACCG,-0.0481
8,CAGTCACG,-0.248
9,TATGTCAA,0.318
10,TTAAAGAA,0.117
11,GAATTTTA,0.295
12,GGGAAAAA,0.453
13,GTAGACTA,-0.131
14,ATCCATGC,0.0934
15,AAAGTTGC,0.0307
16,CAATAAGC,0.0395
17,ACATAAAT,0.149
18,GATTATCA,0.19
19,GACCGGTC,-0.181
20,GTGTATTA,0.28
21,ATAAATTG,0.365
22,CAGGCATC,0.00941
23,GTCTAATA,0.0847
24,CCCTTTCA,-0.19
25,AAAGTTAG,0.297

row,Sequence,PBM E-score
1,AACATTAA,0.224
2,CGTGACAC,-0.127
3,CATATACC,-0.165
4,AAATATGC,0.237
5,AATATGAC,0.109
6,ACTATTTG,0.248
7,TTAAACAA,0.226
8,AGCACTAT,0.0398
9,AATTTTCC,0.468
10,CCATGGGA,-0.0942
11,ACGGAAGT,0.0483
12,GGGTATGA,0.0197
13,AAAATAGC,-0.0427
14,ACGATAAT,0.163
15,CGGTTGCA,-0.122
16,ACTGGCCC,0.0468
17,ACTTCCGA,-0.0181
18,ACTAGGGA,-0.159
19,GTATTCCA,-0.0248
20,TACATTAA,0.345
21,ATCTACGC,0.0459
22,AAAAACCC,0.164
23,AAAGTACT,0.177
24,CCCATCAA,0.101
25,AGATTGAC,0.0305

row,Sequence,PBM E-score
1,CCATAATA,0.264
2,AATAATTG,0.256
3,AAGGTTTG,0.227
4,ACGACCAG,-0.158
5,GAATAACA,0.367
6,CTCGCAAC,-0.052
7,CGGAAGAC,0.00735
8,CCACCGGA,0.172
9,GTATAATA,0.207
10,GACGATTA,-0.0748
11,CAGATAAA,0.194
12,AAGAAGAA,0.185
13,ATAAATCC,0.324
14,AGTCTGTC,-0.0266
15,CATATTTC,0.213
16,AGTGGTAG,0.0179
17,TTAACGAA,0.296
18,CTCCAGTA,0.109
19,AGATTTCC,0.135
20,AGGTTACC,0.0897
21,ATCAATTG,0.252
22,CTGATAAG,0.126
23,AGTATATC,0.213
24,GAAAATGA,0.085
25,CCGAATAC,0.105

row,Sequence,PBM E-score
1,ATTACAGG,0.326
2,ACCAAGCG,-0.0846
3,ATACATAC,0.0684
4,CTTCAGAA,-0.028
5,ACTTCATG,-0.118
6,AACAATCT,0.168
7,CTACAATA,0.164
8,CGCCAGAG,-0.045
9,AACAATTA,0.366
10,TATGGCAA,-0.151
11,CCCATCCA,-0.158
12,CAAGCCAG,-0.0473
13,GAAATTGC,0.0471
14,AAACCAAT,0.272
15,ACTAGTCG,-0.166
16,AATTGATG,0.309
17,AATATCAC,0.239
18,AATATTGG,0.047
19,TTAATTAA,0.241
20,GCAAAGTA,0.113
21,AGGGAAAA,0.296
22,GTGCCCGA,-0.142
23,AATATTCG,0.161
